Cav32 inh – Cav3.2 calcium influx blockers – cell-based, Fluo-4 calcium fluorescence, FDSS, MLSMR library, primary screen; Voltage-dependent T-type calcium channel subunit alpha-1H (Homo sapiens), O95180; Cav3.2-expressing cells; active compounds read low; B-score at 10 µM; actives 4% (n = 100,000);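 active means single-dose well whose peak fluorescence ratio is a statistical outlier from its plate by either plate-standardised score or position-corrected B-score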
CYP2C9 act – human CYP2C9 activators, primary screen, biochemical, luminescence; actives 1.4% (n = 96,000); activation factor at 5 µM; recombinant CYP2C9, luciferin-H conversion; active compounds read high; factor 1 = untreated enzyme, 0 = blocked; Cytochrome P450 2C9 (Homo sapiens), P11712;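 active means activation factor of 2 or more for CYP2C9 at a 5 µM dose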;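 further: 0 = sulfaphenazole-blocked wells and 1 = vehicle-only wells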
CYP2C19 inh – blockers of cytochrome P450 2C19 activity – biochemical, luminescence, ADME assay, primary screen | actives 21% (n = 96,000) | CYP2C19 Supersomes, luciferin-H EGE luminescence, 30 min | AID 778, 2007 | inhibition, % at 5 µM | P33261;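 active means CYP2C19 inhibition above a set limit at 5 µM in the primary screen, cut at about 50% in these data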;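 further: plate controls were negative control wells for no effect and 2.5 mM tranylcypromine positive control for full effect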
Target sequence (P33261 whole entry, looked up): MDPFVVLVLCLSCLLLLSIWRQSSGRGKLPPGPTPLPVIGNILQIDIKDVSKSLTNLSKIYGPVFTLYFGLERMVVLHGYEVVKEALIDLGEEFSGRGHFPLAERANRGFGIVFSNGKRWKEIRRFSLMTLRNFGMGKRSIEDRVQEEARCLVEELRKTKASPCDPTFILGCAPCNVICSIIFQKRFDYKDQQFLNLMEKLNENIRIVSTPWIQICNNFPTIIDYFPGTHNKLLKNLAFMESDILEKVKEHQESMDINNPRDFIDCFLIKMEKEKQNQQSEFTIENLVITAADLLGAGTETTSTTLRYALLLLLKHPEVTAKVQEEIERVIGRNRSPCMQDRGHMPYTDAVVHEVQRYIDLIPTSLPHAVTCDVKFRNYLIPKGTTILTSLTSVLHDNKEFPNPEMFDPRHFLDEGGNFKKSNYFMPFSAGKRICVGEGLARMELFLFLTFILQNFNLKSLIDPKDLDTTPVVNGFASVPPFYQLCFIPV
CYP2C9 inh – blockers of cytochrome P450 2C9 activity – biochemical, luminescence, ADME assay, primary screen; actives 20% (n = 96,000); CYP2C9 Supersomes, luciferin-H conversion; inhibition, % at 5 µM; AID 777, 2007;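 active means blocking of liver enzyme CYP2C9 beyond about 50% at 5 µM, limit read from the data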
CYP2C19 activ – human CYP2C19 activators, primary screen, biochemical, luminescence. Cytochrome P450 2C19 (Homo sapiens), P33261. recombinant CYP2C19, luciferin-H EGE luminescence; active compounds read high; 0 = fully inhibited enzyme, 1 = untreated enzyme. activation factor at 5 µM. 96,000 tested, under 10 active. AID 1025, 2008;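 active means activation factor of at least 2 at 5 µM in the primary screen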;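 further: 0 = wells with 2.5 mM tranylcypromine and 1 = vehicle-only wells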
* marks the source's active call; other numbers are inactive results; . = no result shown. Only some compounds are listed: those with a hit (about 27% of all), similar ones and a draw of the others.

SMILES | Cav32 inh | CYP2C9 act | CYP2C19 inh | CYP2C9 inh | CYP2C19 activ
O=C(NCc1ccccn1)C1C2C=CC(C2)C1C(=O)Nc1ccc(F)cc1 (stereo unspecified) | -0.23 | . | . | . | .
COc1ccc(C2Oc3ccccc3C3=C2C(c2cccs2)n2ncnc2N3)cc1 (stereo unspecified) | -7.1* | 0.3 | 22 | 67* | 0.8
S=C1NC(c2ccccc2)=NCN1c1ccc(Cl)cc1 | -1.5 | 0.6 | 80* | 42 | 0.2
C/C(=N/NC(=O)c1cccs1)c1ccc(NC(=O)COc2ccc(Cl)cc2)cc1 | -1.1 | 1 | -7 | -2 | 1.1
O=c1nc2n(c3ccc(Br)cc13)CCS2 | 0.54 | . | . | . | .
Cc1ccc(S(=O)(=O)n2cc(-c3ccccc3)c(N)n2)cc1 | -3.5 | 0.1 | 52* | 90* | 0.5
Cc1c(C(=O)OCC(=O)N2CC(=O)Nc3ccccc32)oc2ccc(Br)cc12 | -1.2 | 1.3 | -26 | -29 | 1.3
O=C(c1ccccc1)c1cnc(Nc2ccccc2Cl)s1 | -4.1 | 0.5 | 54* | 48 | 0.5
C/C(Cl)=C\CNC(C)c1ccccc1 (stereo unspecified) | -0.11 | 0.9 | 55* | 6 | 0.5
Cc1ccc(C)c(NC(=S)NNC(=O)c2csc3c2CCC(C)C3)c1 (stereo unspecified) | -5.4* | 0.5 | 86* | 53* | 0.1
CCOC(=O)N1CCN(C(=O)CC(=O)Nc2ccc3nc4n(c(=O)c3c2)CCCCC4)CC1 | -0.18 | 0.3 | 14 | 69* | 0.9
CCOc1c2ccc(C(=O)NCc3ccccc3OC)cc2nn1CC | 0.94 | 1.1 | 2 | -12 | 1
O=C(NCCCN1CCOCC1)c1cn(-c2ccccc2)nc1-c1cccs1 | . | 1 | 2 | 1 | 1
Cc1cc(=O)oc(C)c1C(=O)NCCNC(=O)c1c(C)cc(=O)oc1C | -0.014 | 1.2 | -16 | -16 | 1.2
CCOC(=O)C(CC)n1nc(C)n2c(cc3occc32)c1=O (stereo unspecified) | 0.49 | 0.3 | 12 | 71* | 0.9
CNC(=O)c1cccc(N2CCCC2=O)c1 | 0.33 | 1.2 | -23 | -23 | 1.2
CCOc1c2ccc(C(=O)N[C@H](C)C3CCCCC3)cc2nn1CC | 0.022 | 0.9 | 9 | 5 | 0.9
CC1CCc2nn(CC(=O)N3CCN(C(=O)c4ccco4)CC3)cc2C1 (stereo unspecified) | 0.65 | . | . | . | .
COc1ccc(-c2nc3ccccc3n2Cc2ccc(C)cc2)cc1 | -3.5 | 0.8 | -2 | 23 | 1
CCOc1ccccc1Nc1nnc(SCC(=O)N2CCCC2)s1 | -0.4 | 2.3* | 4 | -130 | 1
CC(C)(C)C(=O)c1cnc(Nc2ccccc2Cl)s1 | -3.2 | 0.7 | 40 | 32 | 0.6
CC(CCc1ccccc1)NC(=O)c1ccncc1 (stereo unspecified) | 0.19 | 0.1 | 100* | 94* | 0
FC(F)(F)c1ccc(CN2CCCCCC2)cc1 | -0.0022 | 0.8 | 53* | 18 | 0.5
CN1C(=O)NC(c2ccccc2)C2=C1CN(c1ccc3ccccc3c1)C2=O (stereo unspecified) | 0.37 | 1 | -6 | 4 | 1.1
COc1ccc(NC(=O)CN2CCN(CC(=O)Nc3ccccc3F)CC2)c(OC)c1 | . | 0.3 | 98* | 71* | 0
SMILES | Cav32 inh | CYP2C9 act | CYP2C19 inh | CYP2C9 inh | CYP2C19 activ
CN(C)C(=O)c1ccccc1Sc1ccc(Cl)cc1Cl | . | 0.4 | 95* | 58* | 0.1
CCN(CCCNC(=O)CCCN1C(=O)COc2ccc(C)cc21)c1cccc(C)c1 | -3.1 | 0.4 | 50* | 58* | 0.5
CCOC(=O)C(C)Sc1ccc2nnc(-c3ccc(F)cc3)n2n1 (stereo unspecified) | -0.38 | 0.7 | 1 | 32 | 1
Cc1ccc(NC(=O)NCCc2ccc(S(N)(=O)=O)cc2)cc1 | -0.13 | 0.8 | 14 | 23 | 0.9
CCN=C1SC(CC(=O)Nc2ccc(N3CCOCC3)cc2)C(=O)N1CC (stereo unspecified) | 0.68 | 0.9 | 16 | 14 | 0.8
COc1cc(C)c(S(=O)(=O)NCc2cccs2)cc1C | . | 0.3 | 99* | 66* | 0
CCCn1c(SCC(=O)NC2CCCCC2C)n[nH]c1=O (stereo unspecified) | 0.22 | 1.2 | -24 | -19 | 1.2
O=C(Cc1ccc(F)cc1)NCCc1ccc(F)cc1 | . | 0.5 | 65* | 52* | 0.3
COc1ccc(C(=O)/C(=C/c2cccs2)c2nc3ccccc3o2)cc1 | -4.2 | 0.3 | 26 | 69* | 0.7
Cc1ccc(NC(=O)C2CC=CCC2C(=O)N2CCCCC2)cc1 (stereo unspecified) | 0.56 | 0.7 | 38 | 29 | 0.6
Cc1ccc(CSC2=Nc3ccccc3C3=NC(CC(=O)NCc4ccco4)C(=O)N23)cc1 (stereo unspecified) | 0.029 | 0.2 | 11 | 79* | 0.9
Cc1ccc(-c2cc(C(=O)N/N=C/c3c(C)nn(C)c3C)c3ccccc3n2)cc1C | 0.56 | 0 | 81* | 97* | 0.2
O=C(Nc1nc(COc2ccccc2)cs1)C12CC3CC(CC(C3)C1)C2 | -2.1 | 0 | 56* | 96* | 0.4
O=C(/C=C/c1ccc(Cl)c([N+](=O)[O-])c1)NCc1cccnc1 | 0.13 | . | . | . | .
O=S1(=O)CCOC[C@H](Cc2ccccc2)N1Cc1ccc(Cl)cc1 | 0.016 | . | . | . | .
Cc1cc(C)cc(N(C(=O)Cn2nnc3ccccc32)C(C(=O)NCc2ccco2)c2ccncc2)c1 (stereo unspecified) | -0.013 | 0.9 | 33 | 13 | 0.7
CCCCc1cc(=O)oc2cc(C)c(CN3CCCC3)c(O)c12 | 0.32 | 0.4 | 50 | 58* | 0.5
Clc1ccc(COc2ccccn2)c(Cl)c1 | 0.04 | 0.8 | 87* | 18 | 0.1
CCOC(=O)C1=C(C)NC(SCC(=O)OC)=C(C#N)C1c1ccc(C(=O)OC)cc1 (stereo unspecified) | -3.9 | 0 | 97* | 96* | 0
CC1=CC(C)C(/C=N/n2cnnc2)C(C)C1 (stereo unspecified) | -0.11 | . | . | . | .
CCOC(=O)c1c(C)c(-c2ccccc2)n(CC(=O)NCCC(C)C)c1C | -1.8 | 0.5 | 18 | 46 | 0.8
N#Cc1c(NC(=S)NC(=O)Cc2cccs2)sc2c1CCCCC2 | . | 0.1 | 28 | 89* | 0.7
COCCNC(=S)NNC(=O)c1ccco1 | 0.93 | 1.1 | -4 | -8 | 1
O=C(c1cnn2c(C(F)(F)F)cc(-c3ccco3)nc12)N1CCc2ccccc2C1 | -0.63 | 0.2 | 59* | 76* | 0.4
CC(C)(C)c1cc(C(=O)N2CCN(c3ncccn3)CC2)ccn1 | 0.25 | 0.9 | 11 | 10 | 0.9
O=S(=O)(Nc1nc2ccccc2nc1NCc1ccco1)c1ccccc1 | -1.3 | 0 | -21 | 98* | 1.2
Cc1noc(/C=C/N(C)C)c1S(=O)(=O)N1CCCC(C(=O)N2CCCCC2)C1 (stereo unspecified) | 1.5 | 0.4 | 3 | 58* | 1
O=C(CN1C(=O)c2cccc3cccc1c23)NCc1ccccn1 | 1.2 | 2.8* | 8 | -176 | 0.9
